Only some compounds are listed: those with a hit (about 2.7% of all), similar ones and a draw of the others.
rCAG binder: molecules binding r(CAG) RNA repeats. inhibition, % at 3 µM. r(CAG) RNA repeat, TO-PRO-1 dye displacement fluorescence. AID 651821. 370,000 tested, 1.3% active;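 active means inhibition above the plate cutoff, the mean of all test compounds on that plate plus 3 SD, cut at about 35% in these data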;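 further: higher means more dye released from RNA so lower well fluorescence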
MsrA inhibitor: inhibits bovine methionine sulfoxide reductase A. purified bovine MsrA, absorbance read-out. inhibition, % at 15.5 µM. 360,000 tested, 0.75% active. AID 651718
bovine MsrA act: activates bovine MsrA enzyme; activation, % at 10.6 µM; 360,000 tested, 0.3% active; purified bovine MsrA, absorbance read-out; AID 602163; in the data active means activation above about 7.5%
NadD inh: inhibitors of Staphylococcus aureus NadD. purified NadD enzyme, colorimetric absorbance read-out. inhibition, % at 20 µM. 360,000 tested, 0.78% active; in the data active means inhibition above about 26%
NadD conf: confirmation of Staphylococcus aureus NadD inhibitors; purified S. aureus NadD, colorimetric enzyme assay; 2,000 tested, 13% active; inhibition, % at 20 µM; shares compounds with NadD inh; in the data active means inhibition mostly above about 42%, no sharp cut-off; inactive means mostly below about 42%
MsrA inh confirm: bovine MsrA inhibition, confirmed | 2,300 tested, 41% active | shares compounds with MsrA inhibitor | AID 651822 | purified bovine MsrA, absorbance read-out | inhibition, % at 15.5 µM;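 further: coupled to thioredoxin reductase with NADPH and selenocystamine and DMSO as substrate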
rCAG binder conf: r(CAG) RNA repeat binding, confirmation. shares compounds with rCAG binder. TO-PRO-1 dye displacement fluorescence. inhibition, % at 3 µM. 4,300 tested, 70% active;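 active means inhibition above a per-plate cutoff, the mean inhibition of sample wells plus 3 SD, cut at about 35% in these data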;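 further: loss of TO-PRO-1 fluorescence as compound displaces dye from 1x1 AA loop RNA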
DNA CAG counter: counter-screen for rCAG RNA binders: DNA CAG dye complex inhibitors. shares compounds with rCAG binder. d(CAG) DNA oligo TO-PRO-1 dye displacement, fluorescence. inhibition, % at 3 µM. 4,300 tested, 94% active;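 active means inhibition above its plate's cutoff, the mean test-well inhibition plus 3 SD, cut at about 4.8% in these data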;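 further: hits displace the dye from DNA and so lower well fluorescence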
dCAG dye DR: counter-screen for rCAG binders: inhibitors of DNA CAG TO-PRO-1 complex; shares compounds with rCAG binder; DNA CAG/GTC duplex TO-PRO-1 dye displacement fluorescence; IC50, µM; 250 tested, 20% active; in the data active means IC50 below about 10 µM
Hits are given with their value; – = inactive; · = no result shown. Unless noted, no stated cut-off is given here; in the data, active means inhibition above about 4.5%; inactive means the rest.

SMILES	rCAG binder	MsrA inhibitor	bovine MsrA act	NadD inh	NadD conf	rCAG binder conf	DNA CAG counter	others
CCN1CCN(CC(=O)Nc2sc3c(c2C#N)CCC(C)C3)CC1 (centres undefined)	–	–	–	–	·	·	·
CCOC(=O)c1c(-c2ccc(-c3ccccc3)cc2)csc1NC(=O)C1C2CCC(O2)C1C(=O)O (centres undefined)	51	–	–	38	57	67	27
CCNc1ccc(Br)cc(C(=O)/C=C/c2ccc(Cl)cc2Cl)c1=O	45	–	–	39	–	48	21
Nc1scc2c(C(=O)N/N=C/c3ccc(Cl)cc3)nn(-c3ccccc3)c(=O)c12	41	–	–	40	–	–	16
COc1ccccc1NS(=O)(=O)c1cccc(C(=O)N/N=C/c2cn(-c3ccccc3)nc2-c2ccccc2)c1	–	6.1	–	32.6	–	·	·	MsrA inh confirm=–
CCCSc1nnc(NC(=O)c2sc3nc(-c4cccs4)ccc3c2N)s1	36	–	–	37	–	68	33
O=C(Nc1ccc(-c2nc3ccccc3o2)c(O)c1)c1cc(-n2cnnc2)ccc1Cl	–	4.8	–	29.6	–	·	·	MsrA inh confirm=–
S=c1[nH]nc(-c2ccccc2)n1/N=C/c1ccc(Cl)cc1	–	–	–	–	·	·	·
O=C(N/N=C/c1cccc([N+](=O)[O-])c1)c1cc2c(ccc3ccccc32)o1	–	–	–	–	·	·	·
Cc1ccc(-c2cc(-c3ccc4c(c3)OCO4)c(C#N)c(N)n2)o1	–	–	–	39.3	–	·	·
CC(C)C[C@H]1CN([C@@H](Cc2ccc(O)cc2)CN2CCC[C@H]2CN2C(=O)C(=O)NC[C@@H]2Cc2ccccc2)C(=O)C(=O)N1CC1CCCCC1	–	–	–	–	·	·	·
Cc1ccc(NC(=O)CN(C)C(=O)c2cc(-c3ccco3)nc3ccccc23)cc1	35	–	–	34	–	–	8.7
S=c1[nH]nc(-c2cc(-c3ccccc3)n[nH]2)n1/N=C/c1ccc(Br)s1	71	–	–	43	–	79	46
Cc1cc(C(=O)N/N=C/c2ccc([N+](=O)[O-])o2)c(C)o1	–	–	–	–	·	·	·
CCC(C)(C)NC(=O)C(c1ccc(OC)cc1)N(C(=O)CCC(=O)Nc1cc(C)on1)c1ccc2c(c1)OCCO2 (centres undefined)	–	–	–	–	·	·	·
O=C(N/N=C/c1ccccn1)c1ccccc1	–	–	–	–	·	·	·
Cc1ccc(S(=O)(=O)CCC(=O)c2ccc(O)cc2O)cc1	–	–	–	–	·	·	·
Cc1ccc(N2CSC3=C(C#N)C(c4cccs4)CC(=O)N3C2)cc1 (centres undefined)	–	–	–	31	–	·	·
CN1CCN(c2ccc(CNS(=O)(=O)c3ccc(Cl)cc3)cc2)CC1	–	–	–	–	·	·	·
O=C(Cn1nc(-c2ccccc2)c2ccccc2c1=O)Nc1ccc(F)cc1	–	–	–	–	·	·	·
Cc1c(C(=O)NNC(=O)c2ccccc2O)oc2ccc(Br)cc12	40	–	–	30	56	39	21
COCCn1c(=NC(=O)c2ccc(S(=O)(=O)N3CCc4ccccc4C3)cc2)sc2cc(S(N)(=O)=O)ccc21	–	5.9	–	70.8	–	·	·	MsrA inh confirm=–
O=C(c1cc(Cl)ccc1O)N1CCN(S(=O)(=O)c2cccs2)CC1	–	–	–	–	·	·	·
COc1ccc(Cc2c(-c3ccco3)nc3ccc(Br)cn23)c(C)c1	–	–	–	59	–	·	·
COc1cc(/C=N/NC(=S)N/N=C/c2cc(OC)c(OC)c(OC)c2)cc(OC)c1OC	–	–	–	–	·	·	·
SMILES	rCAG binder	MsrA inhibitor	bovine MsrA act	NadD inh	NadD conf	rCAG binder conf	DNA CAG counter	others
COCCN(Cc1nc(-c2ccc(-c3ccccc3)cc2)oc1C)C(C)C	–	–	–	–	·	·	·
COc1cccc(OCc2cc(/C=N/Nc3ccc(C(=O)O)cc3)ccc2OC)c1	64	–	–	46	53	74	37
C[C@@H]1[C@@H](c2ccccc2)c2cc3ccccc3nc2-c2nc3ccccc3cc2[C@@H]1C(=O)N1CCCC1	–	·	·	·	·	·	·
O=C(Nc1cccc(S(=O)(=O)NC2=NCCCCC2)c1)c1cc(-c2ccco2)nc2ccccc12	35	–	–	46	59	–	16
COC(=O)c1cc(-c2ccc(-c3ccccc3)c(F)c2)c(=O)n2c1CCC2	–	·	·	·	·	·	·
COc1cc(OC)c(NC(=O)NNC(=O)C(=O)NC2CC2)cc1Cl	–	–	·	·	·	·	·
CC(C)C(=O)N1CCCC1(C)C(=O)Nc1ccccc1 (centres undefined)	·	·	–	–	·	·	·
O=C(Nc1cc(Br)ccc1O)c1cc(-c2ccco2)on1	43	–	–	29	–	42	19
CC(C)OC(=O)/C(=C\c1ccc2c(c1)c1ccccc1n2C)NC(=O)c1ccccc1	–	–	–	–	·	·	·
COc1ccc(/C=N/NC(=O)c2ccc(CN3c4cccc5cccc(c45)S3(=O)=O)cc2)cc1	–	5.0	–	31.4	–	·	·	MsrA inh confirm=5.2
O=C(O)COc1ccccc1/C=N/NC(=O)c1cc(-c2ccc(Cl)cc2)nc2ccccc12	79.1	5.0	–	23.7	53.0	72.4	33.2	MsrA inh confirm=–;dCAG dye DR=–
CN(C(=O)COC(=O)c1ccc(=O)n(Cc2ccccc2)n1)C1CCS(=O)(=O)C1 (centres undefined)	–	–	–	–	·	·	·
CC1(C)CC(=O)c2sc(NC(=O)C(C)(C)C)nc2C1	–	–	–	–	·	·	·
Cc1cc(-c2nnc(SCC(=O)Nc3nc(-c4ccc(Cl)cc4)cs3)o2)no1	45.9	–	–	26.6	–	–	5.8
N#C/C(=C(/O)COc1ccccc1)c1nc2ccccc2s1	–	–	–	–	·	·	·
CN(C)CCCNc1ncnc2scc(-c3ccccc3)c12	–	–	–	–	·	·	·
COc1cccc(=O)c2c(C)n(CC(=O)c3ccccc3)c(C)c12	37	–	–	45	–	–	17
COc1ccc(-c2cc(C(F)(F)F)c3c(n2)sc2c(O)cc(=O)[nH]c23)c(OC)c1	42	–	–	30	–	42	14
Cn1c(N)c(C(=O)COC(=O)c2cc(-c3ccco3)nc3ccccc23)c(=O)n(C)c1=O	49	–	–	59	74	45	20
Oc1csc(Cc2nc(-c3ccc4ccccc4c3)cs2)n1	36	–	–	56	–	–	18
